High-throughput results as filed in PubChem.
Compounds with a hit are over-represented: about 17% of the library has one in this group of screens.
TDP1 cell noCPT – qHTS for Inhibitors of human tyrosyl-DNA phosphodiesterase 1 (TDP1): qHTS in cells in absence of CPT; DT40 Tdp1-/- hTDP1 cells, no CPT, ATP luminescence, 48 h; Potency, µM (doses to about 46.2 µM), without a hit: at the highest dose activity change, negative = growth inhibition, most hits filed as inhibitors; 420,000 tested, 15% active; further: on the % scale 0 is the no-effect control and ±100 the full control effect; nearly all actives have a fitted effect of over 55% in size
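No-CPT arm: Tdp1-/-;hTDP1 DT40 cells (400/well) plus compounds, incubated ≥48 hr at 37 °C. Readout CellTiter-Glo luminescence.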
HT1080-NT tox – qHTS for induction of synthetic lethality in tumor cells producing 2HG: qHTS for the HT-1080-NT fibrosarcoma cell line; HT-1080-NT fibrosarcoma viability, CellTiter-Glo ATP luminescence, 48 h; Potency, µM (series often up to 46.1 µM), for inactives: at the top dose activity, negative = less viability, actives largely listed as cytotoxic; 360,000 tested, 1.6% active; AID 686970, 2013;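 further: NT is the 2HG producing partner of a matched IDH1 knockdown line; 0% = DMSO-treated cells and -100% = media-only wells without cells; nearly all actives have a fitted effect of over 55% in size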
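Fibrosarcoma NT cells, 750 per well in 5% FBS RPMI, were exposed to compound for 48 hours. Viability: CellTiter-Glo luminescence.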
TGFb SMAD3 inh – qHTS for Inhibitors of TGF-b; HepG2 CAGA-GFP TGF-b/SMAD3 reporter, GFP fluorescence, 18 h; TGF-beta stimulated, 500 pg/mL final; Potency, µM (highest dose often 46.1 µM), inactives show at the highest dose activity, negative = inhibition, actives largely listed as inhibitors; 410,000 tested, 1.2% active; further: on the % scale 0 is the no-effect control and ±100 the full control effect; nearly all actives have a fitted effect of over 65% in size
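Inhibition of TGF-beta-driven CAGA-GFP reporter expression in HEPG2 cells is measured by cellular GFP fluorescence after 18 h stimulation with 500 pg/mL recombinant TGF-beta in 1% FBS medium at 37 degrees C.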
HT1080 IDH1KD tx – qHTS for induction of synthetic lethality in tumor cells producing 2HG: qHTS for the HT-1080-IDH1KD cell line. 360,000 tested, 2% active. Potency, µM (doses to about 46.1 µM), for the others: at the top dose activity, negative = toxicity, actives largely listed as cytotoxic. HT-1080 IDH1 knockdown viability, ATP luminescence, 48 h;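 further: 0% = DMSO wells and -100% = cell-free medium wells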
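Cytotoxicity counter-line: IDH1KD HT-1080, 48 h, CellTiter-Glo. Curves classed by r2, magnitude and activity.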
TDP1 cell CPT – qHTS for Inhibitors of human tyrosyl-DNA phosphodiesterase 1 (TDP1): qHTS in cells in presence of CPT. chicken DT40 Tdp1-/-;hTDP1 cells + 20 nM CPT, ATP luminescence, 48 h. Potency, µM (top dose mostly 46.2 µM), for inactives: top-dose activity change, negative = growth inhibition, actives largely listed as inhibitors. 420,000 tested, 12% active. AID 686979, 2013; further: on the % scale 0 is the no-effect control and ±100 the full control effect; nearly all actives have a fitted effect of over 55% in size
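Chicken DT40 Tdp1-/- cells stably complemented with human TDP1 were seeded at 400 cells/well in medium containing 20 nM camptothecin, exposed to pin-transferred compounds, and grown at 37 °C for at least 48 hr. Viability was read as ATP luminescence.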
HepG2 viability – qHTS for Inhibitors of TGF-b: Cytotox Counterscreen | HepG2 CAGA-GFP viability, ATP luminescence, 18 h | Potency, µM (highest dose often 46.1 µM), inactives show at the top dose activity change, negative = cytotoxicity, usual class: cytotoxic | 410,000 tested, 0.76% active
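CellTiter-Glo luminescence gave cytotoxicity after 18 hours at 37 degrees C. The cells were HepG2 CAGA-GFP in 1% FBS DMEM, stimulated with 500 pg/mL TGF-beta after compound addition. %Activity was normalised to no-cell wells (complete cell-killing) and DMSO (no toxicity), and curves were fitted and classified.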
* = called active by the depositor; ? = inconclusive; . = not tested or not shown. The call rests on the fitted dose curve; in most records, active means well fitted curve in the direction sought with a large enough effect; inconclusive means small, poorly fitted or top-dose-only effect, or another doubt; inactive means no such curve, though single readings can be large; an effect the other way counts as inactive or inconclusive. Potency means the concentration at half of the fitted maximal effect.

SMILES | TDP1 cell noCPT | HT1080-NT tox | TGFb SMAD3 inh | HT1080 IDH1KD tx | TDP1 cell CPT | HepG2 viability
CC(=O)N(C(C)=O)S(=O)(=O)c1ccc(N=NN2CCOCC2)cc1 | 2% | 9% | 5% | 11% | -22% | 9%
Cc1ccc(CCNC(=O)c2cn(C)c3ccc(S(=O)(=O)N4CCC(C)CC4)cc3c2=O)cc1 | ? | . | 2% | . | -1% | -8%
CC(=O)c1ccc(S(=O)(=O)Nc2ccc(-c3cn4c(n3)SCC4)cc2)cc1 | 15% | 9% | 3% | 15% | -9% | 6%
Cc1ccccc1NC(=S)NC(NC(=O)c1ccccc1C)C(Cl)(Cl)Cl (stereo not drawn) | 21µM* | -21% | -26% | -15% | ? | -18%
CCN=C1NN=C(c2cc(C)n(Cc3ccco3)c2C)CS1 | 18µM* | -6% | -9% | -10% | 16µM* | -11%
O=C(COc1ccc(-c2ccccc2)cc1)N1CCN(S(=O)(=O)Cc2ccccc2)CC1 | 15µM* | -23% | ? | ? | 23µM* | -17%
COc1cccc(/C=N/Nc2cc(-n3nc(C)cc3-c3ccccc3)ncn2)c1O | 0.65µM* | ? | ? | ? | 0.82µM* | -61%
CS(=O)(=O)Nc1cccc(C2=NN(C(=O)c3ccco3)C(c3ccco3)C2)c1 (stereo not drawn) | ? | -1% | 4% | -26% | 16µM* | -10%
CCOC(=O)c1cc2c(ccn2C)n1CC(=O)N(Cc1ccccc1)c1ccc(F)cc1 | -2% | -23% | -4% | -2% | -27% | -10%
Cc1ccc(S(=O)(=O)N(C)C[C@H]2OCCCC[C@@H](C)Oc3ccc(N(C)C)cc3C(=O)N([C@H](C)CO)C[C@@H]2C)cc1 | 21µM* | -4% | 1% | -8% | ? | 1%
O=C(Nc1ccccc1[N+](=O)[O-])C1(c2ccccc2)CCOCC1 | 16µM* | -1% | 10% | 1% | ? | -37%
O=C(NCCc1c[nH]c2ccccc12)C(=O)Nc1ccccc1 | ? | -8% | -13% | ? | -25% | -1%
Cn1nc(CC(=O)NCc2ccc(C(F)(F)F)cc2)c2ccccc2c1=O | 10µM* | ? | 2% | ? | 29µM* | -1%
Cc1ccc(C)c(NC(=O)c2ccc[n+](Cc3ccc([N+](=O)[O-])cc3)c2)c1 | 0% | -1% | -7% | 10% | -9% | 22%
Oc1c(CN2CCN(c3ccccn3)CC2)cc(Cl)c2cccnc12 | 3.7µM* | ? | ? | ? | 4.6µM* | -52%
COC(=O)CCC(NS(=O)(=O)OCC(Cl)(Cl)Cl)c1ccccc1 (stereo not drawn) | ? | 6% | -13% | 2% | -28% | 3%
Cc1ccc(N2C(=O)NC(C(F)(F)F)(C(F)(F)F)C3=C2CC(C)(C)CC3=O)cc1 | ? | 3% | ? | 23% | -15% | -17%
Fc1ccccc1N1CCN(Cc2nc(-c3ccc(Cl)cc3Cl)no2)CC1 | -16% | 6% | -12% | 0% | -1% | 5%
